p53 reactivation: restores transcriptional activity of mutant p53; Potency, µM (series often up to 92.2 µM), for inactives: top-dose activity change, positive = activation, usual class: activators; H1299 p53-A138V BP100-luciferase reporter, luminescence, 24 h; actives 0.063% (n = 320,000); AID 504706; active = well fitted activation curve with a large enough effect; inconclusive = small, poorly fitted or top-dose-only effect; inactive = no such curve, though single readings can be large or run the other way; note: potency is the fitted concentration of half-maximal effect; % of control where 0% means no effect; nearly all actives have a fitted effect of over 45% in size
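H1299 (p53-null), stable ts p53-A138V + BP100-Luc; 1000 cells/well, Opti-MEM/10% FBS; cpd 4 pt, 1:5; 24 h, 37 deg C, 5% CO2; detection reagent 10 min RT; luminescence.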
hERG WT inh: inhibitors of human wildtype KCNH2 potassium channel; U2OS, BacMam KCNH2, thallium flux FluxOr; hits give low values; activity change, % at 1.84 µM; actives 0.37% (n = 340,000);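 active = maximum activity change below -70%; inconclusive = maximum activity change between -70% and -50%; inactive = maximum activity change above -50%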; note: % is set by controls: 0 for no effect and ±100 for the full control effect
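U2OS cells transduced with wild-type KCNH2 virus are loaded with FluxOr dye for 45 min, and thallium flux is measured in kinetic reads before and after stimulation buffer. Rate constants are normalized to DMSO controls.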
KCNH2 3.1 inh: KCNH2 3.1 (human) potassium channel inhibition; activity change, % (tested at about 1.8 µM); U2OS KCNH2 3.1, thallium flux FluxOr; hits give low values; actives 0.95% (n = 340,000); AID 720553;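 active = maximum activity change below -70%; inconclusive = maximum activity change from -70% to -50%; inactive = maximum activity change above -50%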;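 note: thallium influx rate constant from kinetic fluorescence after stimulation buffer; % is set by controls: 0 for no effect and ±100 for the full control effect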
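Kinetic fluorescence (2 min after stimulation buffer) measures Tl+ influx through KCNH2 3.1 expressed by viral transduction in U2OS cells; the rate constant is normalized against DMSO controls serving as positive and negative references.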
ClpP mod: qHTS Assay for Activators of ClpP; ATP-dependent Clp protease proteolytic subunit (Bacillus subtilis (strain 168)), P80244; actives 1.9% (n = 340,000); Potency, µM (series often up to 57.5 µM), inactives show top-dose activity change, negative = active; purified B. subtilis ClpP, FRET peptide cleavage, 20 min; active = well fitted falling curve with a large enough effect; inconclusive = small, poorly fitted or top-dose-only effect; inactive = no such curve, though single readings can be large or run the other way; note: potency is the fitted concentration of half-maximal effect; the source files actives as falling curves though it sought activators and does not explain the sign; nearly all actives have a fitted effect of over 65% in size
Target sequence (P80244 whole entry, looked up): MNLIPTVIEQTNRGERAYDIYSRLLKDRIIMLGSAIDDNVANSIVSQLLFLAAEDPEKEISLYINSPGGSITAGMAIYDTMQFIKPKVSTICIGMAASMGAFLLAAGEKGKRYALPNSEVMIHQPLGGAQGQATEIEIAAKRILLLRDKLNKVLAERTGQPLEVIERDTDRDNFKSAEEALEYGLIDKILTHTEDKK
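ClpP 10 microg/mL final, pH 8 Tris/KCl buffer with BSA, glycerol, Tween-20; compound pinned in; FRET-FV substrate; RT 20 min; Ex320/Em430; ΔFRET vs ADEP 5.8 microM, DMSO, no enzyme.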
TRPV1 ag: activates the human vanilloid receptor TRPV1; activation, % at 8.33 µM; actives 0.19% (n = 320,000); Q8NER1; TRPV1-expressing cells, Fluo-8 calcium influx, agonist mode; AID 540275; in the data active = activation above about 80%; inconclusive = between about 30% and that limit; note: 0% is about no effect
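TRPV1-expressing cells were cultured overnight at 35.5C and loaded with Fluo-8 calcium dye for 40 to 90 min at room temperature. After a 10 s baseline, compound was added and calcium influx was read kinetically for 3 min (ex 480/em 520 nm).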
TRPV1 potentiator: human TRPV1 potentiation | Q8NER1 | TRPV1-expressing cells, Fluo-8 calcium influx, capsaicin EC20 potentiation | actives 0.02% (n = 320,000) | AID 540277 | potentiation, % at 8.33 µM; in the data active = potentiation above about 80%; inconclusive = between about 30% and that limit; note: 0% is about no effect
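TRPV1-expressing cells were cultured overnight at 35.5C and loaded with Fluo-8 calcium dye for 40 to 90 min at room temperature. After a 10 s baseline, compound was added and calcium influx was read kinetically for 3 min (ex 480/em 520 nm).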
Numbers without * were called inactive; ? = inconclusive; · = no result shown. The list is not random: actives were taken first. Their share in the collection is about 2.6%.

SMILES	p53 reactivation	hERG WT inh	KCNH2 3.1 inh	ClpP mod	TRPV1 ag	TRPV1 potentiator
COc1ccc(C2=NS(=O)(=O)N(C)C(C(=O)N3CCC(C)CC3)=C2)cc1	11.2%	0.8	-112.5*	-4.4%	13.8	11.4
O=C(Nc1c(-c2ccccc2)[nH][nH]c1=O)c1ccco1	·	·	·	-1.5%	·	·
CCOC(=O)C1(CCOc2ccccc2)CCN(Cc2cnc(SC)nc2)CC1	3.8%	2.6	-44.7	·	4.8	-5.1
Cn1c(SCC(=O)N2CCN(c3ccccc3)CC2)nnc1-c1cc2ccccc2o1	5.0%	14.7	-21.0	-7.7%	2.9	-6.0
Cc1ccccc1OCC(=O)Nc1sc2c(c1C(=O)OC(C)C)CCCC2	·	·	·	0.9%	·	·
CC(C)Sc1nc2ccccc2n1CC(=O)NCc1ccc2c(c1)OCO2	-6.9%	4.1	-4.7	-1.2%	?	-20.4
CCOC(=O)c1[nH]cnc1C(=O)Nc1ccc(F)cc1	3.6%	15.4	17.3	-1.1%	3.2	-2.2
O=C(NCc1ccco1)c1ccc(COc2cccc3ccccc23)cc1	3.5%	-3.7	-12.4	11.2µM*	18.1	-0.7
O=C(CSc1nc2c([nH]c3ccccc32)c(=O)n1-c1ccccc1)N1CCc2ccccc21	·	·	·	28.2µM*	·	·
CCNc1nc(SCCOc2ccc(C)cc2)nc(N(C)C)n1	4.8%	55.4	-3.9	1.1%	0.2	?
CCN1C(=O)C(CC(=O)Nc2ccc(OC)cc2)N(CCc2ccc(F)cc2)C1=S (stereo not drawn)	7.4%	-12.7	13.0	11.2µM*	10.9	7.7
CCOC(=O)c1ccc2nc(C(F)(F)F)[nH]c(=O)c2c1	-2.8%	-13.0	-7.4	3.98µM*	1.6	4.6
N#Cc1c(N2CCN(C(=O)c3ccccc3)CC2)nc(-c2ccccc2)c2c1CCCC2	6.4%	-0.3	-8.5	28.2µM*	28.2	-4.2
Cc1cc(C)cc(NC(=O)CSc2nc3c([nH]c4ccccc43)c(=O)n2-c2ccc(F)cc2)c1	·	·	·	3.8%	·	·
CN(C)C1=NCCN1CCC1CCCC1	·	8.9	-108.5*	0.0%	1.3	-1.2
O=C(Cn1c(=O)n(Cc2ccc(Cl)cc2)c(=O)c2cccnc21)Nc1ccccc1C(F)(F)F	·	·	·	-0.5%	·	·
O=C(C[n+]1cc(Br)cc(Br)c1)c1ccc(I)cc1	·	·	·	0.9%	·	·
CC(NC(=O)c1cccs1)C1CCCO1 (stereo not drawn)	3.3%	0.4	-6.7	28.2µM*	-0.3	3.0
COc1ccc(/C=C/C(=O)Nc2ccc(-n3nncc3-c3ccc(OC)c(OC)c3)cc2)cc1OC	-27.2%	-5.1	-10.3	25.1µM*	-4.6	9.2
COc1ccc2oc(C(=O)OCC(=O)N(C)c3ccccc3)c(C)c2c1	16.6%	-9.2	27.9	·	8.0	-21.3
COCc1cc(C)nc2sc(C(=O)Nc3ccccc3O)c(N)c12	·	·	·	-2.0%	·	·
O=c1[nH]c2cc3c(cc2cc1CN(Cc1ccc2c(c1)OCO2)Cc1nnnn1CC1CCCO1)OCO3 (stereo not drawn)	-6.1%	-5.2	-2.6	15.8µM*	-1.5	-17.0
CC(NC(=O)c1cccs1)c1ccccc1 (stereo not drawn)	·	5.6	-95.1*	-2.5%	·	·
CCc1c(C)c2ccc(O)c(CN(C)C)c2oc1=O	-1.3%	-10.2	5.6	-34.5%	-0.2	0.5
CCN1CCN(c2cc(-c3ccccc3)nc3cc(-c4cccc(F)c4)nn23)CC1	-6.3%	-1.6	-31.6	25.1µM*	13.4	2.4
SMILES	p53 reactivation	hERG WT inh	KCNH2 3.1 inh	ClpP mod	TRPV1 ag	TRPV1 potentiator
CCc1nc2ccc(C(=O)NCCCN3CCCC3=O)cn2c1N(CC)C(C)=O	·	·	·	-24.0%	·	·
Cc1cccc(CN2C(=O)/C(=C\c3ccc(C(=O)NCCN4CCOCC4)cc3)Sc3ccccc32)c1	-11.1%	-5.0	-81.4*	-9.4%	4.2	22.0
O=C(N/N=C/c1ccccn1)c1ccc(N/N=C/c2ccccn2)cc1	0.2%	1.5	18.7	-0.6%	1.0	-15.6
O=C(CCc1nc2ccccc2[nH]1)Nc1ccc2c(c1)OCO2	7.9%	1.7	-197.6*	-62.5%	-6.0	-19.3
Cn1cc(-c2cc3n(n2)CCC(=O)N3CCCC(=O)NCc2ccccc2)c2ccccc21	·	·	·	-11.0%	·	·
COc1cccc(-n2c(SCC(=O)Nc3cc(C)on3)nc3c([nH]c4ccccc43)c2=O)c1	-9.6%	-1.6	-2.4	-21.2%	0.8	16.5
O=C(NN=C1CCCCCCC1)c1ccc(F)cc1	16.7%	1.1	-8.3	·	24.2	-14.8
COC(=O)c1[nH]c2cc(OC)c(OC)cc2c1NC(=O)Oc1ccccc1	-4.4%	3.1	0.6	31.6µM*	3.2	6.3
Cc1ccc(S(=O)(=O)c2c(C)cc(C)nc2Oc2cccc(C(F)(F)F)c2)cc1	-2.9%	-13.0	-16.1	-1.9%	28.2	-6.2
N#Cc1c(N2CCN(C(=O)c3ccco3)CC2)nc(-c2ccccc2)c2c1CCCC2	-17.4%	5.6	-10.6	14.1µM*	?	12.1
O=C(NN1C(=O)C2C3C=CC(C3)C2C1=O)c1cccc(Cl)c1 (stereo not drawn)	-0.1%	-78.0*	-15.5	?	-1.4	1.9
CCCCN(C)c1c(C)nc2ccc(C(=O)Nc3ccc(OC)c(OC)c3)cn12	·	·	·	-0.2%	·	·
O=C(NCCCc1ccccc1)c1ccc(F)cc1	14.5%	-5.7	-2.4	-3.9%	87.6*	-27.9
COc1cc(OC)cc(C(=O)Nc2ccc([N+](=O)[O-])cn2)c1	27.6%	-0.3	-4.5	-0.1%	8.5	-8.1
Cc1c(OCc2ccc(C(=O)O)o2)ccc2c3c(c(=O)oc12)CCC3	-5.8%	2.4	7.9	3.16µM*	0.3	?
COC(=O)c1ccc(-c2sc3nc(N4CCOCC4)c4c(c3c2N)CCCC4)o1	-2.4%	-0.3	10.2	-18.3%	3.1	6.8
COCc1cc(C)[nH]c(=O)c1C#N	?	-1.5	-1.4	2.82µM*	-2.4	19.1
CCOC(=O)c1[nH]c2cc3c(cc2c1NC(=O)CN1CCC(C)CC1)OCO3	-4.0%	-6.8	19.9	11.2µM*	?	-13.7
O=C(Nc1cccnc1)c1ccc(COc2ccccc2Cl)o1	2.1%	-9.9	-2.2	-0.4%	27.4	-6.7
COc1ccc(O)c(CN2CCN(C/C=C/c3ccccc3)CC2)c1	12.1%	34.4	5.7	-1.1%	1.3	-1.7
CN(C)c1ccc(C2C=Cc3ccccc32)c2ccccc12 (stereo not drawn)	·	·	·	0.5%	·	·
C[C@@H]1CN([C@H](C)CO)C(=O)CCCn2nncc2CO[C@@H]1CN(C)C(=O)Nc1cccc2ccccc12	·	-77.3*	11.1	?	·	·
COc1ccc(NS(=O)(=O)c2ccc3oc(=O)c4[nH]c(=O)c(=O)n(C)c4c3c2)cc1	9.3%	3.0	-1.7	20µM*	1.5	4.7

Bioassay records (PubChem)
